DT40 TDP1 CPT: DT40-hTDP1 cell growth loss with CPT; chicken DT40 Tdp1-/-;hTDP1 cells + 20 nM CPT, ATP luminescence, 48 h; Potency, µM (top dose mostly 46.2 µM), inactives show top-dose activity change, negative = growth inhibition, usual class: inhibitors; 420,000 compounds, 12% hits; AID 686979; further: potency means the concentration at half of the fitted maximal effect; nearly all actives have a fitted effect of over 55% in size
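Chicken DT40 Tdp1-/- cells stably complemented with human TDP1 were seeded at 400 cells/well in medium containing 20 nM camptothecin, exposed to pin-transferred compounds, and grown at 37 °C for at least 48 hr. Viability was read as ATP luminescence.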
IL-1B inflam inh: inhibitors of inflammasome signaling (IL-1 beta secretion); 360,000 compounds, 4.7% hits; AID 743279; activity change, % at 57.5 µM; THP-1 LPS/ATP IL-1B secretion, AlphaLISA, 16 h; stronger effect = lower value; in the data active means activity change below about -50%; inconclusive means mostly about -30% to -49%
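Secreted IL-1B measured by AlphaLISA bead assay after 16 h compound exposure of THP-1 cells; compounds (final up to 57.5 uM) added 1 h before LPS (250 ng/mL) and ATP (1.25 mM) stimulation; lower signal means less secretion.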
HT1080 IDH1KD tx: toxicity to HT-1080 IDH1 knockdown cells (counter line); HT-1080 IDH1 knockdown viability, ATP luminescence, 48 h; AID 686971; Potency, µM (highest dose often 46.1 µM), for inactives: top-dose activity, negative = toxicity, most hits filed as cytotoxic; 360,000 compounds, 2% hits;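 further: potency means the concentration at half of the fitted maximal effect; 0% = DMSO wells and -100% = cell-free medium wells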
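Using the IDH1-knockdown HT-1080 line run in the same batch and compound series as the NT line, viability after 48 h at 37 °C was determined by CellTiter-Glo luminescence and expressed as % activity.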
HT1080-NT tox: kills 2HG-producing HT-1080-NT fibrosarcoma cells; 360,000 compounds, 1.6% hits; Potency, µM (doses to about 46.1 µM), for inactives: at the top dose activity, negative = less viability, hits mostly cytotoxic; HT-1080-NT fibrosarcoma viability, CellTiter-Glo ATP luminescence, 48 h; AID 686970;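 further: NT is the 2HG producing partner of a matched IDH1 knockdown line; potency means the concentration at half of the fitted maximal effect; 0% = DMSO-treated cells and -100% = media-only wells without cells; nearly all actives have a fitted effect of over 55% in size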
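Compounds were tested in concentration-response format on HT-1080-NT cells for 48 hours at 37 degrees C. Cell viability came from CellTiter-Glo luminescence; curves were classified by r2, response magnitude and activity.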
TDP1 cell noCPT: qHTS for Inhibitors of human tyrosyl-DNA phosphodiesterase 1 (TDP1): qHTS in cells in absence of CPT; DT40 Tdp1-/- hTDP1 cells, no CPT, ATP luminescence, 48 h; Potency, µM (series often up to 46.2 µM), for inactives: top-dose activity change, negative = growth inhibition, usual class: inhibitors; 420,000 compounds, 15% hits; AID 686978, 2013; further: potency means the concentration at half of the fitted maximal effect; nearly all actives have a fitted effect of over 55% in size
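Cells were dispensed at 400 per well, compounds added by pin tool, plates incubated ≥48 hr at 37 °C, then CellTiter-Glo added for 30 min at room temperature before luminescence reading. Line: DT40 Tdp1-/- complemented with hTDP1; camptothecin omitted.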
Active calls of the source: *; ? = inconclusive; . = no result given; [ ] = remark or other dose. Shown are actives, neighbours in structure and some others; about 19% of the full set was active somewhere. Unless noted, the call rests on the fitted dose curve; in most records, active means well fitted curve in the direction sought with a large enough effect; inconclusive means small, poorly fitted or top-dose-only effect, or another doubt; inactive means no such curve, though single readings can be large; an effect the other way counts as inactive or inconclusive. Unless noted, on the % scale 0 is the no-effect control and ±100 the full control effect.

SMILES | DT40 TDP1 CPT | IL-1B inflam inh | HT1080 IDH1KD tx | HT1080-NT tox | TDP1 cell noCPT
Fc1ccccc1CNc1ncnc2sccc12 | 4.1µM* | -8 | ? | -4% | 8.2µM*
O=C(Nc1cccc2ncccc12)c1ccc(Br)c([N+](=O)[O-])c1 | ? | -108* | -13% | -16% | ?
COc1ccccc1NC(=O)Nc1ccc(C(N)=O)cc1 | -26% | -22 | 6% | 9% | ?
O=C(CCNS(=O)(=O)c1ccc(Br)cc1)NCC(c1cccs1)N1CCOCC1 (stereo unspecified) | -29% | -14 | -5% | -7% | -26%
Clc1ccc(NCc2cccnc2)c(Cl)c1 | -23% | -59* | -1% | -1% | ?
COc1cc(CN2CCOc3ccc(C(O)c4cccnc4)cc3C2)cc(OC)c1 (stereo unspecified) | 19%[9.04 µM] | . | . | . | -17%
O=C(Cn1cc(SCc2ccccc2Cl)c2ccccc21)N1CCOCC1 | ? | -5 | -6% | -1% | ?
CCc1ccc(-c2nc(CN3CCC(C(=O)N4CCN(c5ccccn5)CC4)CC3)c(C)o2)cc1 | 23µM* | -53* | ? | -26% | 18µM*
c1ccc(CNc2nc(Oc3ccncc3)c3sccc3n2)cc1 | -23% | 17 | 0% | 19% | -14%
CCC(C(=O)Nc1c(C)cccc1C)n1c(-c2ccc(-c3ccccc3)cc2)nc2ccccc21 (stereo unspecified) | 15µM* | -12 | -15% | -8% | 15µM*
CCc1ccc(-n2c(CCC(=O)O)ccc2-c2cccs2)cc1 | -22% | . | . | . | -25%
Nc1nc(N)c(N=Nc2ccc(SCC(=O)O)cc2)c(=O)[nH]1 | -5% | -10 | -13% | 3% | -22%
COc1ccc(OCc2nnnn2-c2ccccc2)cc1 | -4% | -10 | -1% | 20% | -1%
CCOc1ccc(N2CC(NC(=O)C3CC3)CC2=O)cc1 (stereo unspecified) | 13% | . | . | . | 1%
CC(=O)Nc1ccc(S(=O)(=O)N2CCN(C(=O)Cc3ccccc3)CC2)cc1 | 12µM* | -19 | 0% | -11% | ?
Cc1ccc(CNC(=O)Cn2nc(N3CCN(c4ccccc4)CC3)ccc2=O)cc1 | -3% | . | . | . | ?
COCC(C)NC(C(=O)Nc1ccc(Cl)c([N+](=O)[O-])c1)c1ccccc1 (stereo unspecified) | -11% | 10 | -6% | -1% | -27%
CCCCS(=O)(=O)c1nc(-c2ccc(Br)cc2)cc(-c2ccccc2)c1C#N | 3.7µM* | . | . | . | 2.6µM*
Cc1cccc(C)c1OCC(N)C(C)C (stereo unspecified) | 4% | -57* | 0% | 5% | 13%
Cc1ccc(-c2cc(C(=O)NCc3cnn(C)c3C)c3ccccc3n2)cc1C | ? | . | . | . | 18µM*
CCN1C(=O)[C@H]2[C@@H](c3ccc(-c4cc(C(C)=O)cs4)cc3)N[C@@](Cc3ccccc3)(C(=O)OC)[C@H]2C1=O | ? | 8 | 15% | 8% | ?
CCOC(=O)C1CCN(Cc2cccc(Oc3ccc(Cl)cc3)c2)CC1 | ? | 0 | -4% | -5% | -25%
CCOc1ccc(C(=O)/C=C/c2ccccc2C(F)(F)F)cc1 | -23% | 0 | 3% | 14% | -9%
Cc1c(C(=O)N(Cc2nccn2C)C(C)C)oc2c(F)cccc12 | ? | 42 | -4% | -3% | -28%
Cc1ccc(NC(=O)c2c(C)oc3ncn(C)c(=O)c23)cc1F | ? | . | . | . | 18µM*

Source: PubChem
